# Activity calls are given as the source filed them. Unless noted, the rule behind the calls is not given here.
# Assays:
# [1] = compounds binding Alexa647 anti-His antibody – biochemical, small-molecule microarray, 635 nm fluorescence, artefact control for SMM control protein annotation, primary screen (AID 1128); conditions: higher = more signal;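 note: score merges feature fluorescence with signal-to-noise for each printed compound spot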
# [2] = tested on: Human papillomavirus type 1a E7 protein (residues 1-88); experiment: HPV1a E7 small-molecule binders, primary screen, biochemical, small-molecule microarray, residues 1-88, 635 nm (AID 1129); conditions: small-molecule microarray binding, fluorescence 635 nm; higher = more signal
# [3] = target: Focal adhesion kinase 1 (Homo sapiens) (UniProt Q05397); experiment: PTK2 protein binding on printed compound slides – biochemical, small-molecule microarray, 635/667 nm fluorescence, BSA, DTT, primary screen (AID 1130); conditions: 635 nm fluorescence, higher = more signal;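 note: composite of spot emission at 667 nm and signal to noise over triplicate slides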
# [4] = tested on: Fibrinogen (Alexa647-labelled); experiment: Alexa647-fibrinogen binding to printed small molecules – biochemical, small-molecule microarray, 635/667 nm fluorescence, artefact control for SMM control-protein annotation, profiling panel (AID 1131); conditions: fibrinogen-A647 binding fluorescence, higher = more signal;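 note: z-score merges 667 nm fluorescence with per-spot signal-to-noise over triplicate slides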
# [5] = target: Follistatin (Homo sapiens) (UniProt P19883); experiment: FST protein binding to printed compounds – biochemical, small-molecule microarray, 635/667 nm fluorescence, primary screen (AID 1132); conditions: 635 nm fluorescence, higher = more signal
# [6] = target: Fibroblast growth factor 2 (Homo sapiens) (UniProt P09038); experiment: basic fibroblast growth factor binding to printed compounds – biochemical, small-molecule microarray, 635/667 nm fluorescence, primary screen (AID 1133); conditions: FGF2, fluorescence 635/667, higher = more signal
# [7] = JC-1 mitochondrial potential readout, lung cancer cells – cell-based, A549, JC-1 fluorescence, basal, 24 h, 100 nL, profiling panel (AID 1138); conditions: higher = more signal;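 note: A549 lung adenocarcinoma cells under basal conditions with no added stimulus; test concentration not given here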
# [8] = tested on: Lefty1; experiment: Lefty1 protein binding to printed compounds – biochemical, small-molecule microarray, 635/667 nm fluorescence, primary screen (AID 1139); conditions: fluorescence 635/667, higher = more signal
# [9] = tested on: wheat germ agglutinin (Triticum aestivum), Alexa647-labelled; experiment: Alexa647-WGA lectin binding to printed small molecules – biochemical, small-molecule microarray, 635/667 nm fluorescence, artefact control for SMM control-protein annotation, profiling panel (AID 1140); conditions: WGA-A647 binding, 635 nm fluorescence, higher = more signal;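 note: score merges 667 nm feature emission with signal to noise over triplicate slides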
# [10] = target: Luciferin 4-monooxygenase (Photinus pyralis) (UniProt P08659); experiment: inhibition of purified Photinus pyralis luciferase – biochemical, luminescence, purified enzyme, 2006 set, primary screen (AID 1141); conditions: purified firefly luciferase, SteadyGlo luminescence, 30 min; higher = more signal, called active from +8 up or from −8 down;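 note: cell-free assay with purified firefly luciferase at 100 ng per well in PBS; test concentration not given here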
# [11] = tested on: Wnt5a (protein binding on small-molecule microarray); experiment: small molecules binding Wnt5a protein – biophysical, small-molecule microarray, 635/667 nm fluorescence, primary screen (AID 1142); conditions: 635 nm fluorescence, higher = more signal;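 note: fluorescence read at 667 nm with signal to noise per printed feature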
# [12] = ATP-based viability of Huh7 replicon cells – cell-based, CellTiter-Glo luminescence, basal, 48 h, cytotoxicity control for HCV replication inhibitor project, primary screen (AID 1143); conditions: higher = more signal, called active from +8 up or from −8 down;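 note: Huh7 hepatoma cells carrying a hepatitis C replication reporter with no stimulus; test concentration not given here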
# [13] = Pseudomonas biofilm growth suppression – PAO1 strain, BacTiter-Glo luminescence, LB-PBS, primary screen (AID 1144); conditions: P. aeruginosa PAO1 biofilm, 12 h, higher = more signal
# [14] = basal CRE-LacZ reporter activity in PC12 – cell-based, unstimulated, primary screen (AID 1145); conditions: no forskolin, luminescence, 4.5 h, higher = more signal, called active from +8 up or from −8 down
# [15] = forskolin-driven CRE-LacZ activity in PC12 – cell-based, CRE-LacZ reporter, forskolin-stimulated, primary screen (AID 1146); conditions: luminescence, 4.5 h, higher = more signal, called active from +8 up or from −8 down;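 note: PC12 cells with 6xCRE LacZ reporter stimulated by forskolin 10 µM; beta-galactosidase reporter signal reflecting CREB driven transcription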
# [16] = target: Streptavidin (Streptomyces avidinii) (UniProt P22629); experiment: compounds binding control protein streptavidin – biophysical, small-molecule microarray, 635/667 nm fluorescence, artefact control for SMM compound annotation, primary screen (AID 1147); conditions: higher = more signal;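 note: signal reflects streptavidin binding to arrayed compounds as a control protein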
# [17] = probe aInhba binding on compound microarray – biochemical, small-molecule microarray, 635/667 nm fluorescence, primary screen (AID 1148); conditions: higher = more signal;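 note: score merges 667nm spot fluorescence with signal-to-noise for antibody binding to printed compounds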
# [18] = target: Torsin-1A (Homo sapiens) (UniProt O14656); experiment: TOR1A wild-type binding on microarray – cell lysate, small-molecule microarray, lysate, 635/667 nm, primary screen (AID 1149); conditions: COS7 hTOR1A-WT lysate, 635 nm fluorescence, higher = more signal
# [19] = target: Torsin-1A (Homo sapiens) (UniProt O14656); experiment: torsin A mutant lysate binding on microarrays – cell lysate, small-molecule microarray, COS7 lysate, 635/667 nm fluorescence, primary screen (AID 1150); conditions: COS7 hTOR1A mutant lysate, 635 nm fluorescence, higher = more signal;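 note: score pools 667 nm emission and signal to noise measuring lysate protein binding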
# [20] = tested on: Sonic hedgehog protein (Shh); experiment: Sonic hedgehog microarray binding compounds – biochemical, small-molecule microarray, 635/667 nm fluorescence, primary screen (AID 1151); conditions: 635 nm fluorescence, higher = more signal;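 note: Shh protein binding to compounds spotted on small-molecule microarray slides; score combines spot fluorescence intensity with signal-to-noise across triplicate slides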
# Sequence of Torsin-1A (Homo sapiens) (O14656 whole entry, looked up): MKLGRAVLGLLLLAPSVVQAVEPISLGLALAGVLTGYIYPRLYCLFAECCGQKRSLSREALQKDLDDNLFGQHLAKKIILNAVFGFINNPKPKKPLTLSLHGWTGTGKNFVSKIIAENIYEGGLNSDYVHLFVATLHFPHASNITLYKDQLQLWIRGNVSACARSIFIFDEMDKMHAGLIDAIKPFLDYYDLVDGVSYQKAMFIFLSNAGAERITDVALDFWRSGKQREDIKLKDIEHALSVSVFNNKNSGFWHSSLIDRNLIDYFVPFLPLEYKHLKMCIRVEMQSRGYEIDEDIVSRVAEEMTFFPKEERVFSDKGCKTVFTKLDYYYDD
# Sequence of Fibroblast growth factor 2 (Homo sapiens) (P09038 whole entry, looked up): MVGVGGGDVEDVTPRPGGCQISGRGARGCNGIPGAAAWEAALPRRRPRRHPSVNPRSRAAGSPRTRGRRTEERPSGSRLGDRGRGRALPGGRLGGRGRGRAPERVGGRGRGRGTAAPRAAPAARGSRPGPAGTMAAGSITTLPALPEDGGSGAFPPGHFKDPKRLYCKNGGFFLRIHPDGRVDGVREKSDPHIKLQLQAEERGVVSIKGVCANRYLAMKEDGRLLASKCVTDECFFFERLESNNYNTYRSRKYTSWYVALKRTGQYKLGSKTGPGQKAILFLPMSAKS
# Sequence of Streptavidin (Streptomyces avidinii) (P22629 whole entry, looked up): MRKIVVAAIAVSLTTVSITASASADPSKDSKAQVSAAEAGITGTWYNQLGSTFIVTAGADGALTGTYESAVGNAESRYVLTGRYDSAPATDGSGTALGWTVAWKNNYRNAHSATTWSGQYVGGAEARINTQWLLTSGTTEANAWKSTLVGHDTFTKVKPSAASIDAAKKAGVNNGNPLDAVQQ
# Sequence of Luciferin 4-monooxygenase (Photinus pyralis) (P08659 whole entry, looked up): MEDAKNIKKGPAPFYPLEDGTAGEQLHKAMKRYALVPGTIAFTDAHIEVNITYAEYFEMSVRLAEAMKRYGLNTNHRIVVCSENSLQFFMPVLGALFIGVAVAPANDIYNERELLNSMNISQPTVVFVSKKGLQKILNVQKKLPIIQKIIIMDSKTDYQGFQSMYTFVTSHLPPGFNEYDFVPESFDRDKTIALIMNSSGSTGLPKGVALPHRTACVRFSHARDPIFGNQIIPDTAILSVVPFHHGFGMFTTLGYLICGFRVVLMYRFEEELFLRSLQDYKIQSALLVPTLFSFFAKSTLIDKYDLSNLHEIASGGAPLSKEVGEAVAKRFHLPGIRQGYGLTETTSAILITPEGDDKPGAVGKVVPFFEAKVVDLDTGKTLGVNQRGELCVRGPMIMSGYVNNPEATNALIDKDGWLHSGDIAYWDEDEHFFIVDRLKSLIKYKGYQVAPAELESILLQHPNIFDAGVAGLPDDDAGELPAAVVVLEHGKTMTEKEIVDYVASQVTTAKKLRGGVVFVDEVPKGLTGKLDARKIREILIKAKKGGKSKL
# Sequence of Follistatin (Homo sapiens) (P19883 whole entry, looked up): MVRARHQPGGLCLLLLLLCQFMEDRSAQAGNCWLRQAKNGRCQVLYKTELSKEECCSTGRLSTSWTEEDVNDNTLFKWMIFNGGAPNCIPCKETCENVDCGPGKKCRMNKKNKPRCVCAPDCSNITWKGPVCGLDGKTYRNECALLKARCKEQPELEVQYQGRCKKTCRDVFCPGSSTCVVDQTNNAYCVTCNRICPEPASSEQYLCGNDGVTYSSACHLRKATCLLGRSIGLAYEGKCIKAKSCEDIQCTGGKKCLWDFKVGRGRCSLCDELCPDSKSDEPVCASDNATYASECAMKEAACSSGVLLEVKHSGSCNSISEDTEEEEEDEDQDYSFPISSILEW
# Sequence of Focal adhesion kinase 1 (Homo sapiens) (Q05397 whole entry, looked up): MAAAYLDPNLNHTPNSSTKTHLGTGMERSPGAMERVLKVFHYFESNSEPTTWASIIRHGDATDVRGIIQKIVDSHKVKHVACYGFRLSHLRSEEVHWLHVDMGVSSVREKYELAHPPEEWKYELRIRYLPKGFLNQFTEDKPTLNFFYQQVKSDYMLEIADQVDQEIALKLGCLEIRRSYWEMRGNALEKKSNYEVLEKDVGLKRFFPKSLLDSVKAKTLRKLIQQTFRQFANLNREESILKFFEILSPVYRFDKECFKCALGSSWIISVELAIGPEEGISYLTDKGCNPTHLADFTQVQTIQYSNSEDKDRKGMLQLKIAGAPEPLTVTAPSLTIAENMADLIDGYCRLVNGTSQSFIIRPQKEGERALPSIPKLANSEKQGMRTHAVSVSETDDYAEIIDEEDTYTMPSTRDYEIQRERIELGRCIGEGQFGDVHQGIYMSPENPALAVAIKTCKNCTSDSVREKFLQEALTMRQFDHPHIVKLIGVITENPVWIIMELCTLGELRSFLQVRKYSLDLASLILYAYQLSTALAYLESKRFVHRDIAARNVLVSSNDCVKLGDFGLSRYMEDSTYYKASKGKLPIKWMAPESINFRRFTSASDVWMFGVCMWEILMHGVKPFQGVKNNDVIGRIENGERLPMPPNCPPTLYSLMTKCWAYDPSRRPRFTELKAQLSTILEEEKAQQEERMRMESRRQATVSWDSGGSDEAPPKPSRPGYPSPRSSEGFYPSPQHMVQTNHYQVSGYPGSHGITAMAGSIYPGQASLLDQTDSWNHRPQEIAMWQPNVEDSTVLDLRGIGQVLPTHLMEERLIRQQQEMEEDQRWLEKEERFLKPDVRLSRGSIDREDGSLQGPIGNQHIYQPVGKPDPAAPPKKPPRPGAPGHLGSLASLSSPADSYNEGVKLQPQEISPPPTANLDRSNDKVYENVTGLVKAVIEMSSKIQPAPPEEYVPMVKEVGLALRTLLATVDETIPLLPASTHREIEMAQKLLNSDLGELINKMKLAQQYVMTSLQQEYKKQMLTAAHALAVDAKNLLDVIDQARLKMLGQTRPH
Structure (SMILES),composite z-score [1],composite z-score [2],composite z-score [3],composite z-score [4],composite z-score [5],composite z-score [6],z-score [7],composite z-score [8],composite z-score [9],z-score [10],composite z-score [11],z-score [12],z-score [13],z-score [14],z-score [15],composite z-score [16],composite z-score [17],composite z-score [18],composite z-score [19],composite z-score [20]
CCCC[C@@H]1C[C@H]1[C@@H](NC(=O)c1cccs1)c1ccc(-c2ccccc2)cc1,0.433,0.852,0.0412,0.149,0.552,-0.292,0.319,0.361,0.849,1.65 (inactive),-0.0739,-2.14 (inactive),-0.218 (inactive),1.35 (inactive),2.05 (inactive),0.0523,0.0541,-0.473,-0.0352,1.73
COc1ccc([Si](C)(C)[C@H]2[C@H](CCO)O[C@@]3(C(=O)N(Cc4ccc(N(C=O)c5ccccc5)cc4)c4ccccc43)[C@@H]2C)cc1,0.841,0.179,0.114,-0.568,0.191,-0.408,0.357,0.151,0.655,0.221 (inactive),-0.308,-5.81 (inactive),-0.305 (inactive),1.92 (inactive),-1.24 (inactive),0.114,-0.157,-0.498,-0.074,0.399
O[C@@H](Cc1ccccc1)[C@H]1C2C=CCCC=C2CN1Cc1cccc(Cl)c1 (stereo not given in full),1.21,1.14,0.184,0.675,1.24,0.688,0.182,1.41,0.593,-1.89 (inactive),0.35,-1.1 (inactive),-0.829 (inactive),3.56 (inactive),2.78 (inactive),0.513,0.0173,0.739,-0.453,1.2
CCS[C@H]1[C@@H](C(=O)O)[C@H](c2ccc(C)cc2)N(S(=O)(=O)c2ccc(C)cc2)[C@@H]1CC,1.12,1.24,0.353,0.715,0.714,-0.0028,-0.223,-0.0097,0.652,1.16 (inactive),0.261,-0.0715 (inactive),-0.54 (inactive),-0.928 (inactive),-0.334 (inactive),0.68,0.206,-0.0832,0.477,-0.7
O=C1c2ccccc2[C@](Cc2ccccc2I)(C(=O)NCC(F)(F)F)[C@H](c2ccc(CO)cc2)N1Cc1ccccc1Cl,-0.176,1.19,1.22,0.722,1.1,0.138,0.423,0.883,0.549,0.406 (inactive),0.0919,-0.703 (inactive),-1.28 (inactive),0.506 (inactive),0.779 (inactive),0.742,0.216,-0.14,0.34,1.37
NC(=O)NCC#Cc1ccc2c(c1)[C@]1(C(=O)N2)[C@H](c2ccc(O)cc2)N2[C@H](c3ccccc3)[C@H](c3ccccc3)OC(=O)[C@H]2[C@@H]1C(=O)O,0.948,-0.404,-0.415,-0.159,-0.386,-0.912,-0.61,-0.283,-0.142,0.323 (inactive),-0.763,0.0192 (inactive),-0.248 (inactive),0.895 (inactive),-0.226 (inactive),-0.256,-0.299,-1.13,-0.914,-0.453
CC(C)[Si]1(C(C)C)O[C@@H](c2ccccc2)c2cc(-c3ccc(-c4ccc(Cl)c(Cl)c4)o3)nc(-c3ccccc3)c21,2.46,0.361,-0.289,0.291,-0.139,0.0622,-0.133,-0.0995,0.533,-0.266 (inactive),-0.0503,-0.62 (inactive),0.115 (inactive),-1.12 (inactive),2.02 (inactive),0.105,-0.0044,-0.118,0.261,0.15
C=C(CCCC)C(=O)CC[C@@H](OC(=O)c1ccccc1-c1ccccc1C(=O)O)c1ccc(OCCO)cc1,-0.54,0.0862,-0.72,-0.277,1.42,1.37,0.118,0.797,0.427,-2.06 (inactive),0.27,0.142 (inactive),-0.385 (inactive),-0.336 (inactive),1.8 (inactive),-0.074,-0.128,0.803,0.427,0.586
C[C@H]1NC(=O)[C@@]23C(=O)N[C@@H](Cc4ccccc4)C2[C@H](C)[C@@]2(C)O[C@H]2C3/C=C/C/C=C\CNC(=O)[C@@H]2CCCN2C1=O (stereo not given in full),-0.224,0.303,0.0122,0.859,1.05,0.692,0.419,0.946,0.765,0.193 (inactive),0.168,-0.0568 (inactive),-0.545 (inactive),1.03 (inactive),0.647 (inactive),0.301,-0.0589,0.396,-0.103,1.73
C=CCN1C(=O)[C@]2(O[C@H](CCn3cc([C@H](O)c4ccccc4)nn3)[C@@H]([Si](C)(C)c3ccc(OC)cc3)[C@@H]2C)c2ccccc21,-0.435,-0.723,-0.458,-1.07,-0.696,-0.403,-0.156,-0.581,0.417,0.184 (inactive),-0.336,-3.87 (inactive),-0.151 (inactive),2.23 (inactive),-0.979 (inactive),-0.957,-0.203,-0.704,-0.73,0.238
C=CC[C@@]1(C(=O)NCCN2CCOCC2)N=C(c2ccc(OCCCO)cc2)O[C@@H]1c1ccccc1N=[N+]=[N-],0.373,0.126,0.503,0.161,1.36,0.399,0.404,0.113,1.18,-5.94 (inactive),0.298,-1.56 (inactive),0.45 (inactive),0.185 (inactive),-0.461 (inactive),0.236,-0.0093,-0.0075,0.416,-0.203
COc1ccc(CCNC(=O)[C@@]2(Sc3ccc(C)cc3)CC(=O)N(C3Cc4ccccc4C3)[C@@H]2c2ccc(CO)cc2I)cc1,1.13,0.255,0.235,-0.716,-0.816,-0.944,1.43,-1.04,-0.176,-0.704 (inactive),-0.234,-1.23 (inactive),0.74 (inactive),0.649 (inactive),1.82 (inactive),-0.814,-0.196,-0.27,0.0598,-0.862
OCCCC1=CC(c2cccs2)N(Cc2cc3c(cc2Br)OCO3)CC1 (stereo not given),0.992,0.213,0.585,0.772,0.333,0.076,1.39,0.433,0.929,-0.0407 (inactive),-0.094,-1.18 (inactive),-0.137 (inactive),0.0563 (inactive),-0.056 (inactive),-0.0072,-0.024,0.155,0.396,1.4
C=C(CCCC)/C(=C/C[C@@H](OC(C)=O)c1ccc(OCCO)cc1)c1cnc2ccccc2c1,1.42,0.974,0.153,0.539,1.12,0.502,1.49,0.856,0.773,-1.81 (inactive),-0.0157,-0.842 (inactive),-1.02 (inactive),1.21 (inactive),-0.438 (inactive),0.514,-0.0405,-0.197,0.101,1.77
CC(C)C(O)C1C=CC2C(=O)N(c3ccccc3)C(=O)C2N1Nc1ccc([N+](=O)[O-])cc1 (stereo not given),0.663,1.17,0.774,0.954,-0.197,-0.378,-0.0625,-0.0809,1.01,1.18 (inactive),0.774,-0.208 (inactive),0.21 (inactive),-0.368 (inactive),-0.343 (inactive),0.122,0.726,0.0373,0.142,-0.688

# — PubChem BioAssay
